# Bioassay records (PubChem)
# Rows were chosen to be rich in hits. Some 19% of all compounds tested hit in one or more screens of this group.
# HT1080NT lethal = kills 2HG-producing HT-1080-NT fibrosarcoma cells | HT-1080-NT fibrosarcoma viability, CellTiter-Glo ATP luminescence, 48 h | 360,000 tested, 1.6% active | Potency, µM (titrated, usually from 46.1 µM), for inactives: at the top dose activity, negative = less viability, hits mostly cytotoxic;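 note: NT is the 2HG producing partner of a matched IDH1 knockdown line; potency is the fitted concentration of half-maximal effect; 0% = DMSO-treated cells and -100% = media-only wells without cells; nearly all actives have a fitted effect of over 55% in size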
#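 Viability of the 2HG-overproducing fibrosarcoma line after 48 hours of compound exposure at 37 degrees C was determined by luminescence with CellTiter-Glo, and concentration-effect curves were then fitted and categorized.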
# HT1080 IDH1KD tx = toxicity to HT-1080 IDH1 knockdown cells (counter line). HT-1080 IDH1 knockdown viability, ATP luminescence, 48 h. Potency, µM (highest dose often 46.1 µM), for the others: at the highest dose activity, negative = toxicity, hits mostly cytotoxic. 360,000 tested, 2% active. AID 686971;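 note: potency is the fitted concentration of half-maximal effect; 0% = DMSO wells and -100% = cell-free medium wells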
#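 Assay cells: HT-1080 with IDH1 knockdown, 750 per well, RPMI/5% FBS. Exposure: 48 h at 37 °C following 2 h pre-incubation. Read: CellTiter-Glo luminescence; fitted concentration-response, curve class assigned.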
# TDP1 cell CPT = growth inhibition of DT40 Tdp1-/-;hTDP1 cells with camptothecin (screen for TDP1 inhibitors). 420,000 tested, 12% active. chicken DT40 Tdp1-/-;hTDP1 cells + 20 nM CPT, ATP luminescence, 48 h. Potency, µM (series often up to 46.2 µM), for the others: at the top dose activity change, negative = growth inhibition, most hits filed as inhibitors; note: potency is the fitted concentration of half-maximal effect; nearly all actives have a fitted effect of over 55% in size
#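 Chicken DT40 Tdp1-/- cells stably complemented with human TDP1 were seeded at 400 cells/well in medium containing 20 nM camptothecin, exposed to pin-transferred compounds, and grown at 37 °C for at least 48 hr. Viability was read as ATP luminescence.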
# TDP1 cell noCPT = qHTS for Inhibitors of human tyrosyl-DNA phosphodiesterase 1 (TDP1): qHTS in cells in absence of CPT | 420,000 tested, 15% active | Potency, µM (series often up to 46.2 µM), without a hit: top-dose activity change, negative = growth inhibition, hits mostly inhibitors | AID 686978, 2013 | DT40 Tdp1-/- hTDP1 cells, no CPT, ATP luminescence, 48 h; note: potency is the fitted concentration of half-maximal effect; nearly all actives have a fitted effect of over 55% in size
#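 Stably hTDP1-transfected Tdp1-null chicken DT40 cells were treated with library compounds minus camptothecin and grown for at least 48 hr at 37 °C, after which cellular ATP was quantified by luminescence.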
# IL1B secr inh = blocks inflammasome-driven IL-1 beta release; activity change, % at 57.5 µM; AID 743279; 360,000 tested, 4.7% active; THP-1 LPS/ATP IL-1B secretion, AlphaLISA, 16 h; active compounds read low; in the data active = activity change below about -50%; inconclusive = mostly about -30% to -49%
#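 Secreted IL-1B measured by AlphaLISA bead assay after 16 h compound exposure of THP-1 cells; compounds (final up to 57.5 uM) added 1 h before LPS (250 ng/mL) and ATP (1.25 mM) stimulation; lower signal means less secretion.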
# * marks the source's active call; other numbers are inactive results; ? = inconclusive; · = not tested or not shown; [ ] = dose if it differs, or a comment. Unless noted, calls come from the whole dose curve; as a rule, active = well fitted curve in the direction sought with a large enough effect; inconclusive = small, poorly fitted or top-dose-only effect, or another doubt; inactive = no such curve, though single readings can be large; an effect the other way counts as inactive or inconclusive. Unless noted, % is set by controls: 0 for no effect and ±100 for the full control effect.
SMILES,HT1080NT lethal,HT1080 IDH1KD tx,TDP1 cell CPT,TDP1 cell noCPT,IL1B secr inh
CCC(=O)N1CCN(c2ccccc2NC(=O)COc2cc(C)ccc2C(C)C)CC1,?,?,16µM*,23µM*,-95*
Cc1cc(OCC(=O)NCc2ccncc2)c2c(C)c(C)c(=O)oc2c1,0%,1%,-12%,?,1
Cc1nn(-c2ccccc2)c(C)c1NC(=O)COC(=O)c1ccc(O)cc1O,1%,-2%,-29%,-20%,8
CSC[C@H]1CN(CCc2ccccc2)C(=O)[C@@H]1CC(=O)Nc1ccccc1,10%,3%,-2%,-28%,-12
Cc1ccc(Cc2c(-c3ccc(Cl)cc3)nc3ccc(Br)cn23)cc1,-11%,-16%,16µM*,26µM*,43
COc1ccc(CNC(=O)CCCCCn2c(=O)[nH]c3ccccc3c2=O)cc1,·,·,-18%,-3%,·
CN(C)c1nccc(N(Cc2ccccc2)Cc2ccccc2)c1C#N,-18%,-2%[9.24 µM],18µM*,29µM*,-13
CCOC(=O)c1cc(-c2ccccc2)n(CCC(=O)NCCc2ccc(C)cc2)c1C,·,·,15µM*,8.2µM*,·
CCCc1cnc2c(c1SCC(=O)Nc1ccc(C)c(Cl)c1)c(=O)n(C)c(=O)n2C,·,·,18µM*,?,·
COCCNc1c(-c2ccc(OC)cc2)nc2ccc(Cl)cn12,-2%,1%,?,?,?
CC(=O)c1cccc(NC(=O)CSc2nc(N3CCCCC3)nc(N3CCCCC3)n2)c1,-4%,27%,-1%,26µM*,19
COC(=O)c1cc(=O)n(Cc2ccc(OC)c(OC)c2)c(=Nc2ccc(F)cc2)s1,?,-16%,16µM*,15µM*,-23
COc1ccc2c(CNCCc3ccco3)c(C(=O)O)n(Cc3ccccc3)c2c1,·,·,0%,?,·
CC(=O)Nc1ccc(NC(=O)c2ccccc2N(C)S(=O)(=O)c2ccccc2)cc1,15%,-1%,11%,1%,17
Cc1cc(F)ccc1S(=O)(=O)Nc1ccccc1C(=O)Nc1ccccc1-c1nc2ccccc2[nH]1,?,?,5.8µM*,7.3µM*,-79*
O=C(O)c1ccc2c(c1)-c1nc3ccccc3n1C2=O,17%,21%,2%,-5%,-19
COCCCNC(=O)C[C@H]1C[C@H](C(=O)N2CCCCC2)[C@@]2(CCc3ccccc3)c3[nH]c4ccc(Cl)cc4c3CCN2C1=O,7%,4%,8.2µM*,4.6µM*,-17
CCCOc1ccc(F)cc1-c1cc(C(=O)Nc2cc(OC)ccc2OC)[nH]n1,?,-17%,-21%,-11%,9
CCOc1ccc(NC(=O)CN(C)C(=O)c2cn(-c3ccccc3)nc2-c2cccs2)cc1OCC,-5%,-24%,18µM*,?,0
COc1ccc(C(=S)N2CCN(c3ccccc3C)CC2)cc1OC,-9%,-3%,?,?,?
CN(CCOc1ccc(Cl)cc1)C(=O)c1cc(-c2ccco2)nc2ccccc12,-5%,-14%,?,?,-81*
CCOc1ccc(-c2nn3c(-c4ccc(F)cc4)nnc3s2)cc1,3%,17%,-16%,-26%,0
Cc1cc(NC(=O)CSCC(=O)N(c2ccc(F)cc2)C(C(=O)NC2CCCCC2)c2ccc(O)c(O)c2)no1 (centres undefined),-6%,-6%,?,16µM*,-50*
CCOC(=O)c1ccc(N2C(=O)c3n[nH]c(C)c3C2c2ccc(OCC)cc2)cc1 (centres undefined),·,·,?,10µM*,·
NC(=O)c1cc(S(=O)(=O)NCc2ccc(Br)cc2)cs1,1%,0%,?,-24%,0
SMILES,HT1080NT lethal,HT1080 IDH1KD tx,TDP1 cell CPT,TDP1 cell noCPT,IL1B secr inh
Cc1cnn(Cc2cccnc2)c1N,6%,6%,10%,-13%,10
CCc1sc(Nc2cccc(C)c2C)nc1-c1cc2cccc(OC)c2oc1=O,·,·,?,21µM*,·
Cc1c(O)ccc(/C(Cc2ccc3ccccc3n2)=N\N)c1O,-16%,?,7.3µM*,10µM*,0
CC(=O)Nc1cc(C(F)(F)F)ccc1N1CCOCC1,9%,1%,-16%,-9%,17
CCCCCn1c(CN2CCN(c3cc(Cl)ccc3C)CC2)nc2c1c(=O)[nH]c(=O)n2C,13%,0%,14µM*,13µM*,?
O=C(c1ccncc1)N(c1ccc2oc3c(c2c1)CCCC3)S(=O)(=O)c1ccc(F)cc1,-24%,?,?,?,-138*
COc1ccc2ccccc2c1/C=N/N1C(=O)CSC1=S,10%,27%,6%,-21%,5
NC1=NC(c2ccc(F)cc2)n2c(nc3ccccc32)N1 (centres undefined),9%,-4%,-21%,-9%,-5
N#CC1=C(N)C(C#N)(C#N)C2(C(=O)Nc3ccccc32)C2CCCC=C12 (centres undefined),?,-19%[9.24 µM],-20%,-26%,-53*
CCCN1C(=O)/C(=C\C=C2\N(CC)c3ccccc3C2(C)C)SC1=S,0%,4%,16µM*,13µM*,6
CC(C)(C)OC(=O)C[C@@H]1C/C=C\C[C@H](CC(=O)NCCO)C(=O)NC[C@@H](c2ccccc2)OC1=O,17%,13%,-9%,-18%,17
O=S(=O)(c1ccc(NCc2ccccc2)cc1)N1CCOCC1,7%,-3%,-9%,-21%,-8
COC(=O)[C@]12CCCCC=C1N(Cc1ccc(Cl)cc1Cl)C(=O)[C@H](CC(=O)NCc1cccs1)C2,-24%,-28%,?,23µM*,0
CCOC(=O)Cc1csc(NC(=O)CSc2nc(=O)[nH]c3c2CCCC3)n1,2%,-1%,5%,?,-4
Cc1cc(NC(=O)CSc2nc(C(C)C)nc3sc(C)c(C)c23)no1,2%,4%,-26%,-29%,13
COc1ccc(NC(=O)C(=O)N2N=C(C(C)C)CC2(O)C(F)(F)F)cc1 (centres undefined),?,8.9µM*,5.8µM*,5µM*,-12
CCC(=O)Nc1sc2c(c1C(=O)Nc1ccc(Br)cc1)CCCCC2,·,·,?,21µM*,·
COc1cccc(NC(=O)CN(C)C(=O)CCNC(=O)c2ccccc2OC)c1,15%,24%,-8%,-23%,10
CCC(C(=O)Nc1ccccc1Cl)n1nc(C)c2c(C)n(-c3ccccc3)nc2c1=O (centres undefined),9%,?,?,?,-19
OC[C@@H]1CN(Cc2ccc(F)cc2)C[C@H](n2cnc3c(NC4CC4)ncnc32)O1,3%,27%,?,-30%,-5
COC(=O)C1=CN(c2ccc(Oc3ccccc3)cc2)C(N)=C(C#N)C1c1ccccc1 (centres undefined),-22%,-23%,?,15µM*,-1
COc1ccc(NS(=O)(=O)c2ccc3c(c2)[C@H]2C=CC[C@H]2[C@@H](c2ccc(C(=O)O)cc2)N3)cc1,0%,0%,?,?,3
Cc1nc2sccn2c(=O)c1S(=O)(=O)Nc1ccc(N2CCOCC2)c(Cl)c1,6%,-3%,18µM*,29µM*,33
